Test results published in PubChem BioAssay AID425 (Sanford-Burnham Center for Chemical Genomics, 2006).
Among all 110,000 compounds or so, about 190 (0.17%) were called active. Rule as the data show it: active = inhibition above about 50%; inactive = the rest. This excerpt belongs to a sample that is enriched for actives. Entries with a potency or affinity are not part of this list.

target: Dual specificity protein phosphatase 6 (Rattus norvegicus) (UniProt Q64346); test: MKP-3 phosphatase inhibitors, primary screen, biochemical, rat enzyme, in vitro (AID 425); conditions: recombinant MKP-3 phosphatase activity, fluorescence; at 20 µM; stronger effect = higher value;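 also: plate controls were vehicle for no effect and reference inhibitor for full effect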
Sequence (Q64346 whole entry, looked up): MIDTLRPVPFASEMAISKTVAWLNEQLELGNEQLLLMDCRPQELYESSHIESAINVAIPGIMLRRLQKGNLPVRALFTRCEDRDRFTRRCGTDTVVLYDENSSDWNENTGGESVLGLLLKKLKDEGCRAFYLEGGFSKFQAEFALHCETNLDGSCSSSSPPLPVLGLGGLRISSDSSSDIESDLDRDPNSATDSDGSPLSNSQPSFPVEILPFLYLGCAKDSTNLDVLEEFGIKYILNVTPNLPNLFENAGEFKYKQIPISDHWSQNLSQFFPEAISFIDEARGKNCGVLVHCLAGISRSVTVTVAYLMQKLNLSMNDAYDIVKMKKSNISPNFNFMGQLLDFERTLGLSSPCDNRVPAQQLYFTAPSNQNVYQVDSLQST

Row | Compound | inhibition
1 | COc1ccc2c(c1)C1C=CCC1C(C(=O)O)N2 (centres undefined) | 23.5% (inactive)
2 | CC(=O)Nc1ccc(S(=O)(=O)/N=C2/NC(=O)CS2)cc1 | -0.8% (inactive)
3 | O=C1/C(=C/c2cccc3ccccc23)SC(=S)N1Cc1ccco1 | 1.1% (inactive)
4 | O=C1C(Cl)=CC(=NS(=O)(=O)c2ccc(Cl)cc2)c2ccccc21 | 95.7% (active)
5 | O=C1NC(=O)N(c2ccc(Cl)cc2)C(=O)/C1=C/c1ccc(I)o1 | 23.6% (inactive)
6 | O=C(Nc1ncc(Cc2ccc(Cl)c(Cl)c2)s1)c1ccccc1Cl | 3.9% (inactive)
7 | Cc1cc2nc(-c3ccc(SCC(=O)N4CCOCC4)nc3)[nH]c2cc1C | 3.3% (inactive)
8 | O=[N+]([O-])c1cccc(C2Nc3ccc4ccccc4c3C3C=CCC32)c1 (centres undefined) | 8.7% (inactive)
9 | O=C(Nc1cccc(-c2nc3ccccc3[nH]2)c1)c1ccco1 | 3.5% (inactive)
10 | Cc1c(C#N)c2nc3ccccc3n2c(=O)/c1=C/c1sc2ccccc2c1O | 4.2% (inactive)
11 | Oc1ccc(C2Nc3ccc4ccccc4c3C3C=CCC32)cc1 (centres undefined) | 2.7% (inactive)
12 | CCOc1ccccc1NC(=O)c1c(NC(=O)c2cccc(F)c2)sc2c1CCC(C)C2 (centres undefined) | 3.6% (inactive)
13 | O=C1/C(=C/c2cc3c(cc2[N+](=O)[O-])OCO3)Sc2ccccc21 | -0.9% (inactive)
14 | Oc1ccccc1/C=N/Nc1cc(N2CCOCC2)nc(N2CCOCC2)n1 | 5.6% (inactive)
15 | O=C(c1ccc(N2CCN(C(=O)c3ccccc3Br)CC2)cc1)c1cccc(F)c1 | 52.2% (active)
16 | CCn1c(SCC(=O)N/N=C/C=C/c2ccccc2)nc2ccccc21 | 1.5% (inactive)
17 | COc1ccc(OC)c(CNC(=O)COc2cc(=O)n(C)c3ccccc23)c1 | -0.9% (inactive)
18 | CCOc1ccc(-c2cc(OCC)c3c(C)oc(C)c3c(=[O+]CC)c2)cc1 | 3.9% (inactive)
19 | O=C(O)c1cccc2c1NC(c1ccccc1Br)C1CC=CC21 (centres undefined) | 15.1% (inactive)
20 | CC(C(=O)NCc1ccccn1)N1C(=O)c2ccccc2C1=O (centres undefined) | -2.2% (inactive)
21 | Cn1c(/C=C/c2cccnc2)nc2ccccc2c1=O | -2.3% (inactive)
22 | COC(=O)c1c(-c2ccccc2)csc1NC(=O)CCCC(=O)O | 3.6% (inactive)
23 | COc1ccc(/C=N/Nc2nnc(-c3ccccc3)c(-c3ccccc3)n2)cc1 | 0.6% (inactive)
24 | O=C(O)CCCCCN1C(=O)/C(=C\c2ccc(-c3ccc(Cl)c(Cl)c3)o2)SC1=S | 1.8% (inactive)

Row | Compound | inhibition
25 | O=C1NC(=O)/C(=C\c2cc3c(cc2Br)OCO3)S1 | 1.1% (inactive)
26 | Cc1ccccc1NC(=O)C(C)NC(=O)C12CC3CC(CC(C3)C1)C2 (centres undefined) | 1.2% (inactive)
27 | Cc1ccc2c(c1)C1C=CCC1C(c1ccc([N+](=O)[O-])cc1)N2 (centres undefined) | 3.4% (inactive)
28 | O=C1NC(=S)N/C1=C\c1ccc(-c2cc([N+](=O)[O-])ccc2Br)o1 | 50% (active)
29 | O=S1(=O)N=C2CCCN2C(c2ccc(F)cc2)N1 (centres undefined) | -14.7% (inactive)
30 | Cc1cccc(C)c1NC(=O)c1ccc2c(c1)OCCO2 | 2.1% (inactive)
31 | O=C(CSc1nc2ccc(N3C(=O)c4ccccc4C3=O)cc2s1)Nc1cccc([N+](=O)[O-])c1 | 14.1% (inactive)
32 | CC(=O)Nc1ccc(S(=O)(=O)/N=C2\C=CC(=O)c3ccccc32)cc1 | 111% (active)
33 | O=[N+]([O-])c1cccc(S(=O)(=O)/N=C(/Nc2ccccc2)c2ccccc2)c1 | 0.1% (inactive)
34 | CC(=O)N(C1=C(Cl)C(=O)c2ccccc2C1=O)c1ccc(Br)cc1 | 21.1% (inactive)
35 | COc1ccc(NC(=O)C(=O)NCc2ccco2)cc1Cl | -2.8% (inactive)
36 | Cc1ccc(-n2[nH]c(=O)c(/C=c3/c(C)c(C#N)c4nc5ccccc5n4c3=O)c2O)cc1C | 66.8% (active)
37 | O=c1oc2c(O)c(O)ccc2c2c1CCC2 | 7.2% (inactive)
38 | O=C(CSc1nc(O)c(Cc2ccccc2)c(=O)n1-c1ccccc1)N1CCOCC1 | 3% (inactive)
39 | Cc1ccccc1C(=O)Nc1cccc(C(=O)Nc2ccccc2Cl)c1 | 0.2% (inactive)
40 | COc1ccccc1C=C1C(=O)NC(=S)N(c2ccccc2F)C1=O | 3% (inactive)
41 | COC(=O)c1c(N=CN(C)C)c(C#N)c(C)n1-c1ccccc1 | 4.3% (inactive)
42 | Cn1c(-c2ccccn2)nc2ccccc21 | 1.2% (inactive)
43 | CSc1nc(N2CCN(CCO)CC2)c2sc3nc(-c4ccco4)c4c(c3c2n1)CCC4 | 0.5% (inactive)
44 | O=C(NCCCn1ccnc1)c1cnn2c(C(F)(F)F)cc(-c3ccc(Br)cc3)nc12 | 2.4% (inactive)
45 | COc1ccccc1CNC(=O)c1ccc(NC(C)=O)cc1 | 2.6% (inactive)
46 | Cc1ccc(S(=O)(=O)NC(C)(C)CN2CCN(CC(C)(C)NS(=O)(=O)c3ccc(C)cc3)CC2)cc1 | -0.5% (inactive)
47 | Cc1ccc(C(=O)O)cc1N1C(=O)c2ccccc2C1=O | -1.1% (inactive)
48 | O=C1NC(=O)N(c2ccccc2F)C(=O)/C1=C/c1ccc(I)o1 | 12.9% (inactive)

Row | Compound | inhibition
49 | CCN(CC)c1ccc(/C=N/NC(=O)Cn2nnc(-c3ccccc3)n2)c(O)c1 | 0.8% (inactive)
50 | CCc1ccc(O)c(N=Cc2cc(Br)cc(Br)c2O)c1 | 1.5% (inactive)
51 | O=C1C2=C(C(c3ccccc3)=NCCN2)C(c2ccc(O)cc2)N1c1ccccc1 (centres undefined) | 0.2% (inactive)
52 | O=C1NC(=S)N/C1=C/c1cc2c(cc1[N+](=O)[O-])OCO2 | 64.9% (active)
53 | O=C1NC(=S)N(c2ccccc2F)C(=O)/C1=C/c1ccc(Sc2ccccc2)o1 | 7.1% (inactive)
54 | Cc1ccc(S(=O)(=O)Nc2cc(Sc3nc4ccccc4[nH]3)c(O)c3ccccc23)cc1 | 8.1% (inactive)
55 | Cc1cc(NC(=O)c2nn3c(c2Cl)NC(c2ccc(Br)cc2)CC3C(F)(F)F)no1 (centres undefined) | -0.7% (inactive)
56 | Cc1c(C(=O)O)cccc1-n1c(C)ccc1C | 25.2% (inactive)
57 | Cc1ccc(/C=N/n2cnnc2)cc1[N+](=O)[O-] | -0.6% (inactive)
58 | Cc1c(-c2cccc(Cl)c2)nc2ccccc2c1C(=O)O | 1.1% (inactive)
59 | CS(=O)(=O)N(CC(=O)NCc1ccccn1)c1ccc2c(c1)OCCO2 | -1.1% (inactive)
60 | O=C(COc1ccc(Cl)cc1)Nc1nc(-c2ccc(Cl)cc2)cs1 | 2.6% (inactive)
61 | O=C(CSC(=S)N1CCOCC1)c1ccc([N+](=O)[O-])cc1 | 2.2% (inactive)
62 | O=c1/c(=C\c2ccc(-c3cccc(Cl)c3)o2)sc2nc3ccccc3n12 | 0.1% (inactive)
63 | O=C1NC(=S)S/C1=C\c1ccccc1[N+](=O)[O-] | 122% (active)
64 | O=C1NC(=O)/C(=C\c2cc3c(cc2[N+](=O)[O-])OCO3)S1 | 122% (active)
65 | O=C(NCC1CCCO1)c1cc2nc(-c3ccc([N+](=O)[O-])cc3)cc(C(F)(F)F)n2n1 (centres undefined) | 95.8% (active)
66 | COc1ccc(/C=N/NC(=O)COc2ccc3c(C)cc(=O)oc3c2)cc1 | -1.4% (inactive)
67 | COc1ccccc1/C=C1/C(=O)NC(=O)N(c2ccccc2OC)C1=O | -1.2% (inactive)
68 | CCc1ccccc1OCCN(CC)CC | 1.4% (inactive)
69 | COc1ccc(-c2cc3ccccc3n2CC(O)CN2CCN(CCO)CC2)cc1 (centres undefined) | -0.9% (inactive)
70 | Cc1c(CN(C)C)c2c(n1C)C(=O)c1ccc(Br)cc1-2 | 1.2% (inactive)
71 | O=C(Nc1ccc(-c2nc3ccccc3[nH]2)cc1)c1cc2ccccc2o1 | 53.5% (active)
72 | Cc1c(C#N)c2nc3ccccc3n2c(=O)/c1=C\c1c(O)n(-c2ccc(Br)cc2)[nH]c1=O | 2.8% (inactive)

Row | Compound | inhibition
73 | O=C(c1cc2ccccc2oc1=O)N1CCCN(C(=O)c2cc3ccccc3oc2=O)CC1 | 3.4% (inactive)
74 | O=C(Nc1ccc2nn(-c3ccccc3)nc2c1)c1cc(I)ccc1Cl | 3.4% (inactive)
75 | O=C1NC(=S)N/C1=C\c1ccc(-c2cccc([N+](=O)[O-])c2)o1 | 0.1% (inactive)
76 | CCOC(=O)CCn1nnc(N)n1 | -5% (inactive)
77 | CNc1ccc2[nH]nc3c2c1C(=O)c1ccccc1-3 | -22.4% (inactive)
78 | Cc1[nH]n2c(=O)cc(C(C)C)nc2c1-c1ccccc1 | -5.8% (inactive)
79 | Brc1ccc(-c2nc(Cc3ccccc3)no2)cc1 | -2.5% (inactive)
80 | O=C(CSCc1cnn(-c2ccccc2)c1-n1cccc1)NCc1cccs1 | -0.1% (inactive)
81 | O=C(O)c1cccc2c1NC(c1ccc([N+](=O)[O-])cc1)C1CC=CC21 (centres undefined) | 71.1% (active)
82 | CCOC(=O)CNC(=O)CSc1nnc(Cn2cnc3ccccc32)n1C | -4.9% (inactive)
83 | O=C(COc1ccccc1[N+](=O)[O-])Nc1ccc(-c2nc3ncccc3o2)cc1 | 16% (inactive)
84 | COc1ccc(S(=O)(=O)Nc2ccc(C)c(Cl)c2)cc1OC | 3.1% (inactive)
85 | COC(=O)c1c2nc3ccccc3sc-2cc(=O)c1N | 122% (active)
86 | CCOc1ccccc1C=Nc1ccc(O)cc1 | 116% (active)
87 | Cc1cc(Br)cc(C)c1NC(=O)c1ccc2c(c1)OCCO2 | 82.6% (active)
88 | COC(=O)N(C)c1nc2ccccc2s1 | -5% (inactive)
89 | O=C1c2cccnc2-c2ncccc21 | 6.6% (inactive)
90 | O=C(Nc1ccc(-c2nc3ccccc3[nH]2)cc1)c1ccccc1 | -0.7% (inactive)
91 | O=C1C=C/C(=N\S(=O)(=O)c2ccc(Cl)c([N+](=O)[O-])c2)c2ccccc21 | 57.6% (active)
92 | Cc1cc(N2C(=O)NC(=O)/C(=C\c3ccc(N(C)C)o3)C2=O)ccc1Br | 2.1% (inactive)
93 | C=CCn1c(NC(=O)c2ccccc2)c(C#N)c2nc3ccccc3nc21 | 23.5% (inactive)
94 | Cc1cc(C)n(Cc2ccc(C(=O)O)o2)n1 | -6.7% (inactive)
